Structures are written as SMILES. This is part of a sample that, as a whole, favours compounds with a hit. Of some 83,000 tested, about 20% had one in any assay.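 Single-dose data. Exposure time 48 hours. Values below 10 considered active.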 Values without a mark were called inactive. The source made the active and inactive calls.

Assay in all cases: NCI-60 one-dose screen, 48 h (100 = growth as untreated, 0 = no growth, -100 = all killed)
Holding throughout (details): 10 µM unless noted

In assay [1] the test system is HT29 colon.
In assay [2] the test system is SNB-75 CNS.
Assay [3] concerns SNB-19 CNS.
Assay [4] relates to U251 CNS.
The subject of assay [5] is SK-MEL-5 melanoma.
Assay [6] relates to UACC-62 melanoma.
In assay [7] the test system is SK-MEL-28 melanoma.
Assay [8] concerns SK-MEL-2 melanoma.
Assay [9] deals with LOX IMVI melanoma.
Assay [10] concerns PC-3 prostate.

In the case of `CCOC(=O)c1c(Nc2ccccc2)nn2c(N)c(C#N)c(-c3ccc(F)cc3)nc12`, the growth in assay [1] was 97%; in assay [2] it was 82.4%; in assay [3], 94%; in assay [4] it was 88.7%; in assay [5] it was 88.7%; in assay [6] it was 84.6%. Besides, the growth in [7] and in [8] was 100% each time.

`CCCCCCNC(=O)Oc1ccc(/C(=C(/C)c2ccccc2)c2ccc(OCCN3CCCCCC3)cc2)cc1`: the growth in assay [1] was -13.3% (active); in assay [2], 56%; in [3], 66.7%; in [4], 22.1%; in assay [5], 20.1%; in assay [6], 44.2%. In addition, the results for the growth in assay [9], in [7] and in assay [8] were -14.5% (active), 44.4% and 95.9%, respectively.

Take `N#Cc1nc(-c2ccccc2)oc1N1CC[C@@H](CO)C1`: the growth in assay [1] was 107%; in assay [2], 98.3%; in [3], 94%; in assay [4] it was 103%; in assay [5] it was 99.6%; in assay [7], 101%. In assay [8], the growth was 110%.

With `N#Cc1nc(-c2ccccc2)oc1N1CCC(CO)C1` (centres undefined), the growth in [2] is 89%; in [3] it was 93.3%; in assay [4], 105%; in assay [10], 107%; in [5] it was 106%; in [6], 89.4%. The figures for the growth in assay [9] and in [7] were 88.2% and 103%, respectively.

As for `Cn1c(SCC(=O)c2cccs2)nc2ccccc2c1=O`, the growth in [1] is 106%; in assay [2], 88.7%; in [3], 102%; in assay [4], 97.5%; in [10], 90.3%; in [7] it was 105%. Also, the growth in assay [8] was 98%.

With `O=C(CSc1nnc(-c2ccc3nc(-c4ccc(Cl)cc4)[nH]c3c2)o1)Nc1ccc(C(=O)/C=C/c2ccc(Cl)cc2)cc1`, the growth is 100% in [1]; 90.9% in assay [2]; 99.5% in assay [3]; 82.2% in assay [4]; 93.7% in assay [5]; 83.2% in assay [6]. The growth in assay [9] was -24.2% (active); in assay [7], 106%; in [8], 111%.

Regarding `CS(=O)(=O)c1ccc(-c2nc3ccccn3c2C=Nc2ccc(Cl)cc2)cc1`, the growth is 75.7% in assay [1]; 77.9% in assay [2]; 89.1% in [3]; 91.9% in assay [4]; 68.6% in assay [5]; 24.5% in assay [6]. The growth in assay [9] was -59.2% (active); in assay [7] it was 74.3%.

On to `Clc1ccc2c(NCCCn3ccnc3)c3oc4ccc(Cl)cc4c3nc2c1`, for which the growth in assay [1] was 80.9%; in assay [2], 70.2%; in assay [3] it was 82.8%; in assay [4], 60.5%; in assay [5] it was 86.8%; in [6], 94.6%. Besides, the growth is 22.4% in assay [9] and 94% in [7].

Turning to `CNC(=O)c1cc(-c2ccc(NC(=O)Nc3ccc(N4CCOCC4)c(C(F)(F)F)c3)cc2)nc2cccnc12`, the growth in assay [1] is 54.9%; in assay [2], 67.6%; in assay [3] it was 58.8%; in assay [4], 43.7%; in assay [5] it was 67.2%; in [6] it was 64.3%. Moreover, the growth in assay [9] was 31.1%; in assay [7], 64.5%.

With `CC1=C(C)C(=O)C(Nc2cccc(C(F)(F)F)c2)=C(Cl)C1=O`, the growth was 103% in assay [1]; 66.5% in [2]; 92.4% in [3]; 79% in [4]; 80.2% in [6]; 98.3% in assay [7]. The growth in assay [8] was 85.8%.

With `CO/N=C1\CCc2c(sc(NC(=O)c3cccc(C(F)(F)F)c3)c2C(N)=O)C1`, the growth in assay [1] was 51.2%; in assay [2], -58.4% (active); in [3], 27.7%; in assay [4], 3.28% (active); in assay [10], 64.8%; in assay [7] it was 60.3%. The growth in assay [8] is 63.9%.

In the case of `Clc1ccc2oc3c(NCCCN4CCOCC4)c4ccccc4nc3c2c1`, the growth in assay [1] was 14%; in [2], 24.7%; in assay [3], 35.9%; in assay [4] it was 23%; in assay [5] it was 44.2%; in assay [6], 40%. Further, the growth was -53.1% (active) in assay [9], 36.9% in assay [7] and 56.8% in [8].

`CCN1C(=S)N(c2ccccc2)C2NC(=O)N(/N=C/C=C/c3ccccc3OC)C21` (centres undefined): the growth in assay [1] was 98.8%; in assay [2], 71.8%; in [3] it was 87.6%; in assay [4] it was 89.4%; in [5], 92.4%; in assay [6], 81.7%. Also, the figures for the growth in assay [9], in assay [7] and in [8] were 75.4%, 95.3% and 120%, respectively.

Source of the values: PubChem BioAssay (NCI).
